What all share (assay): DAPPL (digital affinity profiling via proximity ligation, sequencing); 10 mM Tris-HCl pH 7.5, 50 mM NaCl, 1 mM DTT, 4% glycerol, room temperature, 30 min; GST-TFs on glutathione beads, 16-mer random dsDNA library, 0.1% formaldehyde crosslink after washing; high values mean tight binding
Experiment [1] concerns the target T1, FEV (Homo sapiens, UniProt Q99581 1-238).
T1 sequence: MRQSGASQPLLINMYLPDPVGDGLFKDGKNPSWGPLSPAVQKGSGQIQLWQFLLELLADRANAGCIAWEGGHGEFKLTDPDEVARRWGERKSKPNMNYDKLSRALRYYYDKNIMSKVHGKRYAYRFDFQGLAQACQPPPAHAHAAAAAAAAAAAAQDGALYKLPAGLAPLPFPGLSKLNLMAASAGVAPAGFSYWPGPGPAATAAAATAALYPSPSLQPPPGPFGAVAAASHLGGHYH
Particulars: protein: recombinant; tags: N-terminal GST; dsDNA, one strand shown. The essentials:
(§1)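 Human transcription factors fused to GST were expressed in yeast, captured on glutathione beads, given DNA barcodes and pooled with a GST-only negative control. Pools were incubated with 200 nmole of a 16-mer random double-stranded DNA library in Tris/NaCl/DTT/glycerol buffer at room temperature for 30 min. They were then washed, crosslinked with 0.1% formaldehyde, proximity-ligated (BsaI/T4 ligase, 1 h, 37 °C), PCR-amplified and sequenced on an Illumina NextSeq500. Binding signal is each 6-mer's read frequency for a factor divided by its frequency for the GST control.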

Experiment [2] has as its target ETV5 (Homo sapiens, UniProt P41161 1-510). Particulars: protein: recombinant; tags: N-terminal GST; dsDNA, one strand shown. An outline of the steps: as §1
Experiment [3] deals with HSF1 (Homo sapiens, UniProt Q00613 1-529). Particulars: protein: recombinant; tags: N-terminal GST; chain copies: 3; dsDNA, one strand shown. The essentials:
as §1

Experiment [4] deals with T2, SPIC (Homo sapiens, UniProt Q8N5J4 1-248).
T2 sequence: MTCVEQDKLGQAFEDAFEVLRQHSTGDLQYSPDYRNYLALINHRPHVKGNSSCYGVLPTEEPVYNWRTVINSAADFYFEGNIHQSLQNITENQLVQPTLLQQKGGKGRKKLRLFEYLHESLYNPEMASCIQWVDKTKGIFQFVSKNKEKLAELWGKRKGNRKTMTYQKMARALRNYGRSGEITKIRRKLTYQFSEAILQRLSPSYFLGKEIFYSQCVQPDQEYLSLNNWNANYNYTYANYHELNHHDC
Particulars: protein: recombinant; tags: N-terminal GST; dsDNA, one strand shown. The essentials:
as §1

Experiment [5] concerns the target ELF4 (Homo sapiens, UniProt Q99607 1-663). Particulars: protein: recombinant; tags: N-terminal GST; dsDNA, one strand shown. An outline of the steps: as §1
Experiment [6] addresses T3, ELK4 (Homo sapiens, UniProt P28324-2 1-405).
T3 sequence: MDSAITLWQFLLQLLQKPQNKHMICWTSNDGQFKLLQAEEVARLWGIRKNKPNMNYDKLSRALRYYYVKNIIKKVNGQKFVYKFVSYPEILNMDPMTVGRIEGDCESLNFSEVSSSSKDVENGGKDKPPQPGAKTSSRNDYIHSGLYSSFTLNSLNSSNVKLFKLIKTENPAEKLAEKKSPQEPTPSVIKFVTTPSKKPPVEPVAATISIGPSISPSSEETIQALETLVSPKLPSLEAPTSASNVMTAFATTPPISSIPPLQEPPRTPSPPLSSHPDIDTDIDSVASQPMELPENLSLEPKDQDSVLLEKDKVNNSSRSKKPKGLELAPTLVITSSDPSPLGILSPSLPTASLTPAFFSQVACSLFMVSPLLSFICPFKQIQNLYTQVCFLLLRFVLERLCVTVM
Particulars: protein: recombinant; tags: N-terminal GST; dsDNA, one strand shown. The essentials: as §1

Experiment [7] concerns the target T4, ETV2 (Homo sapiens, UniProt O00321 1-342).
T4 sequence: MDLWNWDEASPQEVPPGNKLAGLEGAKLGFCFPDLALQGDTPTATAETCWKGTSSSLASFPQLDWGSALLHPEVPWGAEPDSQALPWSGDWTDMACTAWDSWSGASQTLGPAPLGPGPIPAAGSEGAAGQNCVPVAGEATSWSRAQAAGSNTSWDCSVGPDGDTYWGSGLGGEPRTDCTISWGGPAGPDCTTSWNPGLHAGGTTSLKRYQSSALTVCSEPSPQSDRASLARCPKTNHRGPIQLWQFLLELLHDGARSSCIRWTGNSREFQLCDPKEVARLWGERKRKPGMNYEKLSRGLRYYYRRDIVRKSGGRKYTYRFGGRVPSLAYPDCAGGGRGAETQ
Particulars: protein: recombinant; tags: N-terminal GST; dsDNA, one strand shown. The essentials: as §1

Experiment [8] concerns the target T5, ELF3 (Homo sapiens, UniProt P78545 1-371).
T5 sequence: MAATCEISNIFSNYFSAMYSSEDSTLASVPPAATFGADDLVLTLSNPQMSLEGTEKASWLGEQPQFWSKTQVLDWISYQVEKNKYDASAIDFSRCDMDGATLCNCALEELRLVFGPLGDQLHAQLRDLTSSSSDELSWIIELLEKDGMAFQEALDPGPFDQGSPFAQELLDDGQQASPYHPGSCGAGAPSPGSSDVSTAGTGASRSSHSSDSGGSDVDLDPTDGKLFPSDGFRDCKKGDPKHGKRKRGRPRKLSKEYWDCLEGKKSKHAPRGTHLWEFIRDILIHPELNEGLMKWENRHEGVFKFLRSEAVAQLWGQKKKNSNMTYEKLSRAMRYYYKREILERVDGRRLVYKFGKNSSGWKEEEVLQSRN
Particulars: protein: recombinant; tags: N-terminal GST; dsDNA, one strand shown. An outline of the steps:
as §1

The target in experiment [9] is ETV1 (Homo sapiens, UniProt P50549 1-477). Particulars: protein: recombinant; tags: N-terminal GST; dsDNA, one strand shown. An outline of the steps: as §1
ETV1, sequence (P50549 whole entry): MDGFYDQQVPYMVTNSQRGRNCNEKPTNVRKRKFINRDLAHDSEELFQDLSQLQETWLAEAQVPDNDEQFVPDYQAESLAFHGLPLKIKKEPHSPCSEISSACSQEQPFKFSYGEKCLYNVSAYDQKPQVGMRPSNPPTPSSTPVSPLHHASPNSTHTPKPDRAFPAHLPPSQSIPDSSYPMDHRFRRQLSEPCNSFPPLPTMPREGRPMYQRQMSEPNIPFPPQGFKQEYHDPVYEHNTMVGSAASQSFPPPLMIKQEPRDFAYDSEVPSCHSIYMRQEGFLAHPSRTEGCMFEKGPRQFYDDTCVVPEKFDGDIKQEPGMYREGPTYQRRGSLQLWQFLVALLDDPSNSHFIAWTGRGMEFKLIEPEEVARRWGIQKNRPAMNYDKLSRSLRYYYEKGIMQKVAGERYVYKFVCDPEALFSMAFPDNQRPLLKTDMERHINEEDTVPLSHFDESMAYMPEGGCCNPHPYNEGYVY

HSF1, sequence (Q00613 whole entry): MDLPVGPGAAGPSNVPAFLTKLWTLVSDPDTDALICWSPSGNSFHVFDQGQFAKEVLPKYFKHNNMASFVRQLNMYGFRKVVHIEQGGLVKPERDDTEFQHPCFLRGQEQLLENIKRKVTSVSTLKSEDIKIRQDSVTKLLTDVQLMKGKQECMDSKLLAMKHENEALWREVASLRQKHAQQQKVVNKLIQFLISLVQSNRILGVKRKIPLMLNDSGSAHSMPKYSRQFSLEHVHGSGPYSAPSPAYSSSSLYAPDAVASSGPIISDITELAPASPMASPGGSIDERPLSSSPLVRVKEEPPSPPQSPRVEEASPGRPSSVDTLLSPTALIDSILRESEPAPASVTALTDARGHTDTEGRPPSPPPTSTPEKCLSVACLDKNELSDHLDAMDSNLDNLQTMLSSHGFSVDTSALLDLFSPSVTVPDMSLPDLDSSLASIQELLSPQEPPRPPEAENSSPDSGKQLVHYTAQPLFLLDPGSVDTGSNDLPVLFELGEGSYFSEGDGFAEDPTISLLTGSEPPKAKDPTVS
ETV5, sequence (P41161 whole entry): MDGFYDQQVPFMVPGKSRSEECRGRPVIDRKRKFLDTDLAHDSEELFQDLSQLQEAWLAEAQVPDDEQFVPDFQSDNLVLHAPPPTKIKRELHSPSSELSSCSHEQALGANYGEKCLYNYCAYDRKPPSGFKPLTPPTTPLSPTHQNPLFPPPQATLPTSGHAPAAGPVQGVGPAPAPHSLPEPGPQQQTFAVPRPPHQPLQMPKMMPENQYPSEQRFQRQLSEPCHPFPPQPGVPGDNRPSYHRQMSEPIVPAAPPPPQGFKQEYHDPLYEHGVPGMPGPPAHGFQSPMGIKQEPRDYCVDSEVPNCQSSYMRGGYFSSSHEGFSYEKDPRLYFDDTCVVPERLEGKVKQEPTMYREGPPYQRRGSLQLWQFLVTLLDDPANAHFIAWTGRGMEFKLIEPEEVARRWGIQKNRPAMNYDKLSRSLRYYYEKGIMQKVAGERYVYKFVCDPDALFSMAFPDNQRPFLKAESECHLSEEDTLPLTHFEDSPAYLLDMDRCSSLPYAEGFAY
ELF4, sequence (Q99607 whole entry): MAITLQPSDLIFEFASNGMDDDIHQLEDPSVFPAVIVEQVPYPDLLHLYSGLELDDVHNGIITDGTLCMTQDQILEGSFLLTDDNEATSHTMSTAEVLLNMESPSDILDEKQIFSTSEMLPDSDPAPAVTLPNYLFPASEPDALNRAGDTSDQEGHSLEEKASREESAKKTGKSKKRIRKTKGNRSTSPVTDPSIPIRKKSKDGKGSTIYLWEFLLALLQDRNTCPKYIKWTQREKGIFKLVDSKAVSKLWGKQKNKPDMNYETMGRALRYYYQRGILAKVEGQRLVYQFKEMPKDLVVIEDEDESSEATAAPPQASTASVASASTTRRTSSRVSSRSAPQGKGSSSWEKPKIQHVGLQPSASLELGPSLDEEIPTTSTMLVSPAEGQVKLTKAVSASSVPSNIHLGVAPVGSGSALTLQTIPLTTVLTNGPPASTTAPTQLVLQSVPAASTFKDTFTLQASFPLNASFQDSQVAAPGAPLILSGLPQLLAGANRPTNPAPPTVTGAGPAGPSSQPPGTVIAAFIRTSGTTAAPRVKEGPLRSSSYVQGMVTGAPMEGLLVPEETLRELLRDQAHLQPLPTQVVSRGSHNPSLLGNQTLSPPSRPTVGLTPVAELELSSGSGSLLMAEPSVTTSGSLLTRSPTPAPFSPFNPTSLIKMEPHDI

Consider CGCCGA, for which the binding signal was 1.21 fold enrichment (6-mer frequency, TF over GST control) in experiment [1]; 1.13 fold enrichment (6-mer frequency, TF over GST control) in experiment [2]; 1.2 fold enrichment (6-mer frequency, TF over GST control) in [3]; 1.18 fold enrichment (6-mer frequency, TF over GST control) in experiment [4]; 1.26 fold enrichment (6-mer frequency, TF over GST control) in experiment [5]; 1.28 fold enrichment (6-mer frequency, TF over GST control) in experiment [6]. Besides, the binding signal in experiment [7] is 1.16 fold enrichment (6-mer frequency, TF over GST control); in experiment [8], 1.03 fold enrichment (6-mer frequency, TF over GST control); in experiment [9], 1.15 fold enrichment (6-mer frequency, TF over GST control).
Turning to AAGCAA, the binding signal in experiment [1] is 1.05 fold enrichment (6-mer frequency, TF over GST control); in [2], 1.11 fold enrichment (6-mer frequency, TF over GST control); in experiment [3] it was 1.04 fold enrichment (6-mer frequency, TF over GST control); in experiment [4], 1.03 fold enrichment (6-mer frequency, TF over GST control); in experiment [5] it was 1.06 fold enrichment (6-mer frequency, TF over GST control); in [6] it was 1.08 fold enrichment (6-mer frequency, TF over GST control). Further, the binding signal in [7] is 1.01 fold enrichment (6-mer frequency, TF over GST control); in experiment [8], 1.09 fold enrichment (6-mer frequency, TF over GST control); in experiment [9], 1.08 fold enrichment (6-mer frequency, TF over GST control).
As to GGAACT, the binding signal in [1] is 1.72 fold enrichment (6-mer frequency, TF over GST control); in [2], 1.96 fold enrichment (6-mer frequency, TF over GST control); in experiment [3] it was 1.31 fold enrichment (6-mer frequency, TF over GST control); in experiment [4], 2.08 fold enrichment (6-mer frequency, TF over GST control); in [5], 1.55 fold enrichment (6-mer frequency, TF over GST control); in experiment [6], 1.49 fold enrichment (6-mer frequency, TF over GST control). Besides, the binding signal in experiment [7] was 1.89 fold enrichment (6-mer frequency, TF over GST control); in [8], 1.87 fold enrichment (6-mer frequency, TF over GST control); in experiment [9], 2.03 fold enrichment (6-mer frequency, TF over GST control).
In the case of TGCAAC, the binding signal is 1.39 fold enrichment (6-mer frequency, TF over GST control) in [1]; 1.3 fold enrichment (6-mer frequency, TF over GST control) in experiment [2]; 1.06 fold enrichment (6-mer frequency, TF over GST control) in [3]; 1.19 fold enrichment (6-mer frequency, TF over GST control) in experiment [4]; 1.3 fold enrichment (6-mer frequency, TF over GST control) in experiment [5]; 1.46 fold enrichment (6-mer frequency, TF over GST control) in [6]. In addition, the binding signal was 1.31 fold enrichment (6-mer frequency, TF over GST control) in experiment [7]; 1.42 fold enrichment (6-mer frequency, TF over GST control) in experiment [8]; 1.4 fold enrichment (6-mer frequency, TF over GST control) in [9].
AACACG: the binding signal in experiment [1] was 1.19 fold enrichment (6-mer frequency, TF over GST control); in experiment [2] it was 1.25 fold enrichment (6-mer frequency, TF over GST control); in [3] it was 1.02 fold enrichment (6-mer frequency, TF over GST control); in experiment [4], 1.33 fold enrichment (6-mer frequency, TF over GST control); in experiment [5], 1.24 fold enrichment (6-mer frequency, TF over GST control); in [6] it was 1.22 fold enrichment (6-mer frequency, TF over GST control). The binding signal in [7] was 1.07 fold enrichment (6-mer frequency, TF over GST control); in experiment [8], 1.19 fold enrichment (6-mer frequency, TF over GST control); in [9] it was 1.24 fold enrichment (6-mer frequency, TF over GST control).
As for ACGGAA, the binding signal in experiment [1] was 1.83 fold enrichment (6-mer frequency, TF over GST control); in [2], 1.94 fold enrichment (6-mer frequency, TF over GST control); in experiment [3] it was 1.01 fold enrichment (6-mer frequency, TF over GST control); in [4], 1.69 fold enrichment (6-mer frequency, TF over GST control); in experiment [5], 1.61 fold enrichment (6-mer frequency, TF over GST control); in experiment [6], 1.5 fold enrichment (6-mer frequency, TF over GST control). In addition, the binding signal is 1.75 fold enrichment (6-mer frequency, TF over GST control) in [7]; 1.89 fold enrichment (6-mer frequency, TF over GST control) in [8]; 1.85 fold enrichment (6-mer frequency, TF over GST control) in experiment [9].
For GCACTC, the binding signal is 1.31 fold enrichment (6-mer frequency, TF over GST control) in [1]; 1.38 fold enrichment (6-mer frequency, TF over GST control) in experiment [2]; 1.06 fold enrichment (6-mer frequency, TF over GST control) in experiment [3]; 1.25 fold enrichment (6-mer frequency, TF over GST control) in [4]; 1.31 fold enrichment (6-mer frequency, TF over GST control) in [5]; 1.33 fold enrichment (6-mer frequency, TF over GST control) in experiment [6]. Moreover, the binding signal in [7] was 1.36 fold enrichment (6-mer frequency, TF over GST control); in experiment [8], 1.41 fold enrichment (6-mer frequency, TF over GST control); in experiment [9] it was 1.33 fold enrichment (6-mer frequency, TF over GST control).

The values are drawn from article PMC7862700, “An all-to-all approach to the identification of sequence-specific readers for epigenetic DNA modifications on cytosine”.
